# From article PMC5540273 (PLoS ONE, 2017)
# Assays:
# Conditions in all cases: concentration: 1 μM, replicates: in singlicate; n = 1
# [1] = test system: CSNK1G1
# [2] = test system: CSNK1G2
# [3] = test system: CSNK1G3
# [4] = test system: CSNK2A1
# [5] = test system: CSNK2A2
# [6] = test system: T1, CTK
# T1 construct: gene MATK
# [7] = test system: DAPK1
# [8] = test system: DAPK2
# [9] = test system: DAPK3
# [10] = test system: T2, DCAMKL1
# T2 construct: gene DCLK1
# [11] = test system: T3, DCAMKL2
# T3 construct: gene DCLK2
# [12] = test system: T4, DCAMKL3
# T4 construct: gene DCLK3
# [13] = test system: DDR1
# [14] = test system: DDR2
# [15] = test system: T5, DLK
# T5 construct: gene MAP3K12
# [16] = test system: T6, DMPK2
# T6 construct: gene CDC42BPG
# [17] = test system: DMPK
# [18] = test system: T7, DRAK1
# T7 construct: gene STK17A
# [19] = test system: T8, DRAK2
# T8 construct: gene STK17B
# [20] = test system: DYRK1A
# 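Further: KINOMEscan kinase panel screen.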
Structure (SMILES),%Inh [1] [%],%Inh [2] [%],%Inh [3] [%],%Inh [4] [%],%Inh [5] [%],%Inh [6] [%],%Inh [7] [%],%Inh [8] [%],%Inh [9] [%],%Inh [10] [%],%Inh [11] [%],%Inh [12] [%],%Inh [13] [%],%Inh [14] [%],%Inh [15] [%],%Inh [16] [%],%Inh [17] [%],%Inh [18] [%],%Inh [19] [%],%Inh [20] [%]
Cc1ccc(C(=O)Nc2ccc(Nc3ccnc4cc(-c5nccs5)ccc34)cc2O)cc1.Cl [GW494702],0,0,4,0,100,8,0,0,10,0,0,0,22,46,69,0,0,5,0,3
COc1ccc(-c2coc3ccc(-c4nnc(SCc5ccc(OC)c(C(F)(F)F)c5)o4)cc23)cc1,0,24,0,22,24,10,15,0,0,38,8,0,2,0,0,0,0,0,0,0
COCCOCCOc1cc2ncc3c4ccc(C#N)cc4[nH]c3c2cc1OC,0,24,17,75,95.3,0,0,7,15,20,14,66,0,0,71,0,3,100,100,99
O=C(NC1CCN(c2ccnc(Nc3ccc(F)cc3)n2)C1)c1cc2ccccc2s1 (centres unmarked) [GSK1379716],20,0,24,0,12,0,19,15,5,18,9,7,0,32,32,0,0,7,0,7
CN(C)Cc1ccc(-c2ccc3c(Nc4ccc(Oc5ccccn5)cc4)ccnc3c2)o1 [GW567148],0,0,0,0,0,16,0,0,0,14,0,0,38,45,69,0,0,4,0,13
COC(=O)Nc1nc2cc(Oc3ccc(NC(=O)Nc4cc(C(F)(F)F)ccc4F)cn3)ccc2[nH]1.Cl.Cl [GW681170],10,6,18,0,72,0,51,0,9,11,15,3,100,97.1,35,0,0,16,0,0
O=C(Nc1ccccc1F)NC1CCN(c2ccnc(Nc3ccc(F)cc3)n2)CC1 [GSK1379800],3,0,12,0,0,0,0,0,20,0,0,0,0,31,24,4,0,0,0,4
COc1cc(Nc2nccc(N3CCC(NC(=O)Nc4cccc(C(C)=O)c4)C3)n2)cc(OC)c1OC (centres unmarked) [GSK1379753],12,0,21,13,16,0,5,0,13,20,0,0,6,8,42,25,0,0,10,14
COC(=O)Nc1nc2ccc(Oc3ccc(NC(=O)Nc4cc(C(F)(F)F)ccc4F)cc3)cc2n1C.Cl [GW692089],6,0,12,0,1,0,0,0,0,6,0,9,100,99.9,31,0,0,0,9,2
O=c1[nH]cc(-c2ccc(N3CCOCC3)cc2)c2sc(-c3cn[nH]c3)cc12 [GSK2276055],43,43,63,64,79,0,37,19,23,12,0,0,3,0,0,0,0,35,11,99.8
CN1CCN(CCCNc2nccc(-c3c(-c4ccc(F)cc4)nn4cc(C(F)(F)F)ccc34)n2)CC1 [GW621581],0,0,16,0,0,0,0,0,100,0,0,25,100,81,16,0,0,33,0,5
Nc1n[nH]c2cnc(-c3ccccc3)cc12 [SB-642124],4,0,3,21,27,0,24,0,27,13,0,10,2,18,19,0,31,44,0,91.4
CC(C)c1nc(-c2cccc(NS(=O)(=O)c3c(F)cccc3F)c2F)c(-c2ccnc(Nc3ccc(N4CCOCC4)nc3)n2)s1 [GSK2008607],21,0,6,7,32,55,2,1,34,57,46,82,99.3,88,93.2,20,0,0,0,0
O=C(Nc1cccc(-c2nn3ncccc3c2-c2ccnc(Nc3ccccc3)n2)c1)c1c(F)cccc1F [GSK198271],19,0,26,8,11,27,11,0,1,18,0,20,100,91.8,8,99.8,0,0,0,18
COc1cccc(C(=O)Nc2cccc(Oc3ccc4nc(NC(=O)C5CC5)cn4n3)c2)c1,13,0,30,0,17,0,0,4,9,20,17,49,100,99.7,18,27,0,0,24,0
CCc1ccc(-c2ccc3c(c2)-c2c(cnn2C)S(=O)(=O)N3C)cc1,0,2,0,0,10,26,1,0,5,0,0,0,0,2,0,0,0,0,0,0
CN(C)S(=O)(=O)c1cc(-c2ccc3nccc(-c4cccc(S(N)(=O)=O)c4)c3c2)cnc1N [GSK1669921],22,0,33,11,4,12,0,8,3,28,6,0,100,5,0,0,10,0,0,37
COc1cc(Nc2nccc(-c3c(-c4cccc(NC(=O)c5c(F)cccc5F)c4)nn4ccccc34)n2)cc(OC)c1OC [GSK323521],20,31,25,2,6,0,0,22,19,9,11,11,90.3,61,3,49,9,0,0,13
COc1cc(Nc2nccc(-c3c(-c4cccc(NC(=O)c5c(F)cccc5F)c4)nn4ncccc34)n2)cc(OC)c1OC [GSK327238],16,0,20,0,4,14,0,0,0,12,0,43,100,95.2,2,100,8,0,0,23
O=C(Nc1n[nH]c2nc(-c3ccc(O)cc3)ccc12)C1CC1 [SB-710363],0,0,9,64,87,30,76,0,32,0,0,76,0,27,0,0,0,93.4,26,62

Structure (SMILES),%Inh [1] [%],%Inh [2] [%],%Inh [3] [%],%Inh [4] [%],%Inh [5] [%],%Inh [6] [%],%Inh [7] [%],%Inh [8] [%],%Inh [9] [%],%Inh [10] [%],%Inh [11] [%],%Inh [12] [%],%Inh [13] [%],%Inh [14] [%],%Inh [15] [%],%Inh [16] [%],%Inh [17] [%],%Inh [18] [%],%Inh [19] [%],%Inh [20] [%]
Cc1ccc(C)c(NC(=O)NC2CCN(c3ccnc(Nc4ccc(F)cc4)n3)C2)c1 (centres unmarked) [GSK1379720],0,15,12,0,0,0,0,0,0,6,0,3,0,25,0,0,0,10,0,10
COc1ccc(CNC(=O)NC2CCN(c3ccnc(Nc4ccc(F)cc4)n3)CC2)cc1 [GSK1379788],0,0,19,0,0,0,0,0,0,0,0,5,0,32,34,0,0,0,0,0
Cl.Cl.NCC(NCc1ccc(-c2ccnc3[nH]ccc23)s1)c1ccccc1 (centres unmarked) [GSK1321565],0,0,33,39,37,0,67,32,71,21,0,0,0,34,0,25,81,75,6,38
FC(F)(F)c1ccc(/C=C/c2cncnc2Nc2ccc3[nH]c(Cc4ccccc4)nc3c2)cc1 [GW709199],2,0,4,0,0,0,0,0,11,9,7,21,0,36,0,0,0,0,7,0
Oc1cc(Nc2ccnc3cc(I)ccc23)ccc1F [GW552771],0,0,0,23,0,6,0,0,30,0,0,0,14,19,32,0,0,0,6,36
CN(c1ccc(NC(=O)Nc2cc(C(F)(F)F)ccc2F)cc1)c1ccnc(Nc2ccc(S(N)(=O)=O)cc2)n1 [GW809893],5,0,18,13,0,23,0,0,0,3,2,6,97.6,93.9,14,9,0,0,18,17
O=C(Nc1cccc(-c2nn3ccccc3c2-c2ccnc(Nc3cccc(C(F)(F)F)c3)n2)c1)c1c(F)cccc1F [GSK292658],0,0,8,7,2,14,0,0,0,49,0,0,99.3,50,2,49,0,0,0,9
c1ccc(-c2cnc3nccnn23)cc1 [AH20685],0,5,0,0,0,0,0,0,0,0,27,0,0,24,20,0,0,0,0,42
COc1cccc(C2=C(Nc3ccc(Cl)c(C(=O)O)c3)C(=O)NC2=O)c1 [SB-390769],11,0,0,0,7,95.9,0,0,99.9,100,20,1,0,36,0,0,0,100,100,18
C[C@@H](Oc1cc(-n2cnc3cc(-c4ccnc(NCCS(C)(=O)=O)c4)ccc32)sc1C(N)=O)c1ccccc1Cl [GSK907232],13,0,14,16,37,5,64,12,17,26,1,0,0,0,12,0,0,0,4,31
CC(=O)Nc1nc2cnc(Nc3cc(NC(=O)c4cccc(C5(C#N)CC5)c4Cl)ccc3C)nc2s1,0,0,0,0,0,52,0,0,0,23,0,0,100,99.4,0,0,0,0,10,0
O=C(Nc1cccc(-c2nn3ccccc3c2-c2ccnc(Nc3cccc(F)c3)n2)c1)c1c(F)ccc(F)c1Cl [GSK357952],0,0,25,41,12,15,0,0,0,3,7,1,100,82,3,19,0,3,0,6
c1ccc(Oc2ccc(Nc3ccnc4cc(-c5ccc(CNCCN6CCOCC6)o5)ccc34)cc2)nc1 [GW567145],2,0,13,0,18,0,0,2,18,20,0,0,0,50,49,0,0,2,54,0
C[C@@H]1CC[C@@H](C(=O)Nc2ccccc2)CN1c1cc(-c2ccc3c(N)n[nH]c3c2)nc(N)n1 [GSK2286062],13,8,14,54,7,0,0,23,20,7,17,0,1,22,17,0,0,18,0,3
Nc1ncc(-c2cccnc2)c2scc(-c3ccc4c(c3)CCN4C(=O)Cc3ccccc3)c12 [GSK683281],32,9,58,77,28,9,0,0,27,20,1,34,63,0,6,72,4,1,0,23
Cc1ccc(C(=O)N2CC[C@@H](O)C2)cc1-n1c(C)cc(OCc2ccc(F)cc2F)c(Br)c1=O,0,0,0,0,0,0,3,0,7,40,0,0,99,94.6,0,0,0,0,0,0
O=C(O)C(F)(F)F.O=C(O)C(F)(F)F.O=c1[nH]ccc2nc(N[C@@H]3CCCNC3)nc(Nc3ccc(S(=O)(=O)N4CCOCC4)cc3)c12 [GSK2177277],96.3,98.8,99.2,98.7,98.9,69,98.2,98.1,99.3,98.1,100,99.5,18,82,95.6,92.7,99.7,98.4,94,84
Cl.c1ccc(-c2ccc3c(Nc4ccc5[nH]ccc5c4)ccnc3c2)nc1 [GW440138],0,0,25,0,0,0,5,0,23,0,0,17,99.4,79,43,0,0,0,2,0
Cl.NC(=O)c1cccc(Nc2nccc(Nc3ccc(Oc4c(Cl)cccc4Cl)c(Cl)c3)n2)c1 [GW659009],0,2,7,3,45,34,24,8,44,0,0,0,0,0,0,64,0,0,0,3
Nc1ncnc2c1nc(-c1ccccc1)n2-c1ccccc1 [SKF-97293],4,14,7,0,13,42,0,0,17,0,0,3,6,41,23,0,6,0,0,6
